The supplement of paper PMC8728848
The entries come from a sample that favours the strongest signals as a whole.

Assays:
Assay in all cases: glycan array binding signal (z-score within array); higher = stronger binding
Details in all cases: glycan notation: IUPAC condensed, linker removed
[1] = biological target: Fuc(a1-2)Gal(b1-3)GlcNAc(b1-3)GalNAc
How it was run: (§1)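 From the Consortium for Functional Glycomics database, 3228 arrays were curated, keeping only those whose protein sequence was available. Binding is given as a within-array Z-score averaged across arrays sharing a protein sequence and across linkers. Negative Z-scores can be read as non-binding.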

Fuc(a1-2)Gal(b1-4)GlcNAc = biological target: Fuc(a1-2)Gal(b1-4)GlcNAc
How it was run: as §1

[2] = biological target: Fuc(a1-2)Gal(b1-4)GlcNAc(b1-3)Gal(b1-4)GlcNAc
How it was run: as §1

[3] = biological target: Fuc(a1-2)Gal6S(b1-3)GlcNAc6S
How it was run: as §1

[4] = biological target: Fuc(a1-2)[Gal(a1-3)]Gal(b1-4)[Fuc(a1-3)]GlcNAc(b1-3)GalNAc
How it was run: as §1

[5] = biological target: Fuc(a1-2)[GalNAc(a1-3)]Gal(b1-4)GlcNAc(b1-2)Man
How it was run: as §1

[6] = biological target: Fuc(a1-3)[Gal(b1-4)]GlcNAc(b1-2)Man(a1-3)[Fuc(a1-3)[Gal(b1-4)]GlcNAc(b1-2)Man(a1-6)]Man(b1-4)GlcNAc(b1-4)GlcNAc
How it was run: as §1

[7] = biological target: Fuc(a1-3)[Gal(b1-4)]GlcNAc(b1-6)[Gal(b1-3)GlcNAc(b1-3)]Gal(b1-4)Glc
How it was run: as §1

[8] = biological target: Fuc(a1-3)[GalNAc(b1-4)]GlcNAc6S
How it was run: as §1

[9] = biological target: Gal(a1-3)Gal(b1-3)GlcNAc(b1-3)GalNAc
How it was run: as §1

Gal(a1-3)Gal(b1-4)Glc = biological target: Gal(a1-3)Gal(b1-4)Glc
How it was run: as §1

[10] = biological target: Gal(a1-4)Gal(b1-3)GlcNAc(b1-2)Man(a1-3)[Gal(a1-4)Gal(b1-3)GlcNAc(b1-2)Man(a1-6)]Man(b1-4)GlcNAc(b1-4)GlcNAc
How it was run: as §1

Gal(b1-3)GlcNAc(b1-2)Man = biological target: Gal(b1-3)GlcNAc(b1-2)Man
How it was run: as §1

[11] = biological target: Gal(b1-3)[Fuc(a1-4)]GlcNAc(b1-3)Gal(b1-3)[Fuc(a1-4)]GlcNAc
How it was run: as §1

[12] = biological target: Gal(b1-3)[Neu5Ac(b2-6)]GalNAc
How it was run: as §1

[13] = biological target: Gal(b1-4)GlcNAc(b1-2)Man(a1-3)[Gal(b1-4)GlcNAc(b1-2)Man(a1-6)][GlcNAc(b1-4)]Man(b1-4)GlcNAc(b1-4)[Fuc(a1-6)]GlcNAc
How it was run: as §1

[14] = biological target: Gal(b1-4)GlcNAc(b1-2)[Gal(b1-4)GlcNAc(b1-4)]Man(a1-3)[GlcNAc(b1-4)][Gal(b1-4)GlcNAc(b1-2)Man(a1-6)]Man(b1-4)GlcNAc(b1-4)GlcNAc
How it was run: as §1

[15] = biological target: Gal(b1-4)GlcNAc(b1-3)Gal(b1-4)GlcNAc(b1-2)Man(a1-3)[Gal(b1-4)GlcNAc(b1-3)Gal(b1-4)GlcNAc(b1-2)Man(a1-6)]Man(b1-4)GlcNAc(b1-4)[Fuc(a1-6)]GlcNAc
How it was run: as §1

[16] = biological target: Gal(b1-4)GlcNAc(b1-3)Gal(b1-4)GlcNAc(b1-3)Gal(b1-4)GlcNAc(b1-3)Gal(b1-4)GlcNAc(b1-3)Gal(b1-4)GlcNAc(b1-2)Man(a1-3)[Gal(b1-4)GlcNAc(b1-3)Gal(b1-4)GlcNAc(b1-3)Gal(b1-4)GlcNAc(b1-3)Gal(b1-4)GlcNAc(b1-3)Gal(b1-4)GlcNAc(b1-2)Man(a1-6)]Man(b1-4)GlcNAc(b1-4)GlcNAc
How it was run: as §1

[17] = biological target: Gal(b1-4)GlcNAc(b1-3)Gal(b1-4)GlcNAc(b1-3)Gal(b1-4)GlcNAc(b1-3)Gal(b1-4)GlcNAc(b1-3)Gal(b1-4)GlcNAc(b1-2)Man(a1-3)[Gal(b1-4)GlcNAc(b1-3)Gal(b1-4)GlcNAc(b1-3)Gal(b1-4)GlcNAc(b1-3)Gal(b1-4)GlcNAc(b1-3)Gal(b1-4)GlcNAc(b1-2)Man(a1-6)]Man(b1-4)GlcNAc(b1-4)[Fuc(a1-6)]GlcNAc
How it was run: as §1

[18] = biological target: Gal(b1-4)GlcNAc(b1-6)[Gal(b1-4)GlcNAc(b1-3)]GalNAc
How it was run: as §1

Gal3S(b1-4)GlcNAc = biological target: Gal3S(b1-4)GlcNAc
How it was run: as §1

[19] = biological target: Gal3S(b1-4)[Fuc(a1-3)]GlcNAc6S
How it was run: as §1

Gal3S4S(b1-4)GlcNAc = biological target: Gal3S4S(b1-4)GlcNAc
How it was run: as §1

Gal3S6S(b1-4)GlcNAc = biological target: Gal3S6S(b1-4)GlcNAc
How it was run: as §1

Gal3S6S(b1-4)GlcNAc6S = biological target: Gal3S6S(b1-4)GlcNAc6S
How it was run: as §1

Gal6S(b1-3)GlcNAc6S = biological target: Gal6S(b1-3)GlcNAc6S
How it was run: as §1

Gal6S(b1-4)Glc6S = biological target: Gal6S(b1-4)Glc6S
How it was run: as §1

Gal6S(b1-4)GlcNAc6S = biological target: Gal6S(b1-4)GlcNAc6S
How it was run: as §1

[20] = biological target: GalNAc3S(b1-4)[Fuc(a1-3)]GlcNAc
How it was run: as §1

GalNAc4S6S(b1-4)GlcNAc = biological target: GalNAc4S6S(b1-4)GlcNAc
How it was run: as §1

[21] = biological target: GlcNAc(a1-4)Gal(b1-3)GlcNAc
How it was run: as §1

[22] = biological target: GlcNAc(b1-2)Man(a1-3)[GlcNAc(b1-4)][GlcNAc(b1-2)Man(a1-6)]Man(b1-4)GlcNAc(b1-4)GlcNAc
How it was run: as §1

[23] = biological target: GlcNAc(b1-3)Gal(b1-4)GlcNAc(b1-3)Gal(b1-4)GlcNAc(b1-2)Man(a1-3)[GlcNAc(b1-3)Gal(b1-4)GlcNAc(b1-3)Gal(b1-4)GlcNAc(b1-2)Man(a1-6)]Man(b1-4)GlcNAc(b1-4)[Fuc(a1-6)]GlcNAc
How it was run: as §1

[24] = biological target: GlcNAc(b1-4)GlcNAc(b1-4)GlcNAc(b1-4)GlcNAc(b1-4)GlcNAc
How it was run: as §1

[25] = biological target: GlcNAc(b1-4)[GlcNAc(b1-6)]GalNAc
How it was run: as §1

Kdn(a2-3)Gal(b1-3)GalNAc = biological target: Kdn(a2-3)Gal(b1-3)GalNAc
How it was run: as §1

Kdn(a2-3)Gal(b1-4)Glc = biological target: Kdn(a2-3)Gal(b1-4)Glc
How it was run: as §1

Man(a1-2)Man(a1-3)Man = biological target: Man(a1-2)Man(a1-3)Man
How it was run: as §1

[26] = biological target: Neu5Ac(a2-3)Gal(b1-3)GalNAc
How it was run: as §1

[27] = biological target: Neu5Ac(a2-3)Gal(b1-3)GlcNAc(b1-4)Gal(b1-4)Glc
How it was run: as §1

[28] = biological target: Neu5Ac(a2-3)Gal(b1-4)GlcNAc(b1-2)[Neu5Ac(a2-3)Gal(b1-4)GlcNAc(b1-6)]Man(a1-6)[Neu5Ac(a2-3)Gal(b1-4)GlcNAc(b1-2)Man(a1-3)][GlcNAc(b1-4)]Man(b1-4)GlcNAc(b1-4)GlcNAc
How it was run: as §1

[29] = biological target: Neu5Ac(a2-3)Gal(b1-4)GlcNAc(b1-3)Gal(b1-4)GlcNAc(b1-3)Gal(b1-4)GlcNAc
How it was run: as §1

[30] = biological target: Neu5Ac(a2-3)Gal(b1-4)GlcNAc(b1-3)Gal(b1-4)GlcNAc(b1-3)Gal(b1-4)GlcNAc(b1-2)Man(a1-3)[Neu5Ac(a2-3)Gal(b1-4)GlcNAc(b1-3)Gal(b1-4)GlcNAc(b1-3)Gal(b1-4)GlcNAc(b1-2)Man(a1-6)]GalNAc
How it was run: as §1

[31] = biological target: Neu5Ac(a2-3)Gal(b1-4)GlcNAc(b1-3)[Neu5Ac(a2-3)Gal(b1-4)GlcNAc(b1-6)]GalNAc
How it was run: as §1

[32] = biological target: Neu5Ac(a2-3)Gal(b1-4)GlcNAc6S
How it was run: as §1

[33] = biological target: Neu5Ac(a2-3)Gal(b1-4)[Fuc(a1-3)]GlcNAc(b1-3)Gal
How it was run: as §1

[34] = biological target: Neu5Ac(a2-3)Gal(b1-4)[Fuc(a1-3)]GlcNAc(b1-3)Gal(b1-4)[Fuc(a1-3)]GlcNAc(b1-3)Gal(b1-4)[Fuc(a1-3)]GlcNAc
How it was run: as §1

[35] = biological target: Neu5Ac(a2-6)Gal(b1-4)GlcNAc(b1-2)Man(a1-6)[Gal(b1-4)GlcNAc(b1-2)Man(a1-3)]Man(b1-4)GlcNAc(b1-4)GlcNAc
How it was run: as §1

[36] = biological target: Neu5Ac(a2-8)Neu5Ac(a2-3)[GalNAc(b1-4)]Gal(b1-4)Glc
How it was run: as §1

[37] = biological target: Neu5Ac(b2-6)Gal(b1-4)GlcNAc
How it was run: as §1

B1: CrataBL (Crataeva tapia), C0HJA4 (protein)
chain: AILTGVPYYILPSTSRAGFSPDNLRKNTSQLSCPLDLITQLRFPRRIGVPVIFTPQNSSLKVVPLSHNLNIHTCSDLWFCPESKIWTVKSSLTHGGSVVTTGGTFRSLGSWFRIERHGDSYKLVHCPRGSTPCRDVGIETVGGGGRRYLAPRDRPLAVRFTRASG
- glycan array binding signal (z-score) [1]: -0.444
- glycan array binding signal (z-score) (Fuc(a1-2)Gal(b1-4)GlcNAc): -0.486
- glycan array binding signal (z-score) [2]: -0.497
- glycan array binding signal (z-score) [3]: 5.81
- glycan array binding signal (z-score) [4]: -0.054
- glycan array binding signal (z-score) [5]: -0.507
- glycan array binding signal (z-score) [6]: -0.41
- glycan array binding signal (z-score) [7]: -0.443
- glycan array binding signal (z-score) [8]: 0.386
- glycan array binding signal (z-score) [9]: -0.383
- glycan array binding signal (z-score) (Gal(a1-3)Gal(b1-4)Glc): -0.243
- glycan array binding signal (z-score) [10]: -0.451
- glycan array binding signal (z-score) (Gal(b1-3)GlcNAc(b1-2)Man): -0.207
- glycan array binding signal (z-score) [11]: -0.412
- glycan array binding signal (z-score) [12]: -0.333
- glycan array binding signal (z-score) [13]: -0.533
- glycan array binding signal (z-score) [14]: -0.465
- glycan array binding signal (z-score) [15]: -0.376
- glycan array binding signal (z-score) [16]: -0.247
- glycan array binding signal (z-score) [17]: -0.276
- glycan array binding signal (z-score) [18]: -0.237
- glycan array binding signal (z-score) (Gal3S(b1-4)GlcNAc): -0.021
- glycan array binding signal (z-score) [19]: 5.22
- glycan array binding signal (z-score) (Gal3S4S(b1-4)GlcNAc): 2.38
- glycan array binding signal (z-score) (Gal3S6S(b1-4)GlcNAc): 3.14
- glycan array binding signal (z-score) (Gal3S6S(b1-4)GlcNAc6S): 11.7
- glycan array binding signal (z-score) (Gal6S(b1-3)GlcNAc6S): 6.61
- glycan array binding signal (z-score) (Gal6S(b1-4)Glc6S): 2.96
- glycan array binding signal (z-score) (Gal6S(b1-4)GlcNAc6S): 5.29
- glycan array binding signal (z-score) [20]: 0.423
- glycan array binding signal (z-score) (GalNAc4S6S(b1-4)GlcNAc): 5.23
- glycan array binding signal (z-score) [21]: -0.374
- glycan array binding signal (z-score) [22]: -0.23
- glycan array binding signal (z-score) [23]: -0.076
- glycan array binding signal (z-score) [24]: -0.186
- glycan array binding signal (z-score) [25]: -0.434
- glycan array binding signal (z-score) (Kdn(a2-3)Gal(b1-3)GalNAc): 0.64
- glycan array binding signal (z-score) (Kdn(a2-3)Gal(b1-4)Glc): 0.084
- glycan array binding signal (z-score) (Man(a1-2)Man(a1-3)Man): -0.472
- glycan array binding signal (z-score) [26]: 0.131
- glycan array binding signal (z-score) [27]: -0.112
- glycan array binding signal (z-score) [28]: -0.386
- glycan array binding signal (z-score) [29]: -0.389
- glycan array binding signal (z-score) [30]: 2.17
- glycan array binding signal (z-score) [31]: 0.163
- glycan array binding signal (z-score) [32]: 2.07
- glycan array binding signal (z-score) [33]: -0.448
- glycan array binding signal (z-score) [34]: -0.51
- glycan array binding signal (z-score) [35]: 0.067
- glycan array binding signal (z-score) [36]: 0.475
- glycan array binding signal (z-score) [37]: -0.387
